This note sets out measurements from PubChem BioAssay (NCI).

Some test systems named below: SR leukemia; RPMI-8226 leukemia; OVCAR-8 ovarian; OVCAR-5 ovarian; OVCAR-4 ovarian; SK-OV-3 ovarian; IGROV1 ovarian; OVCAR-3 ovarian; HS 578T breast; NCI/ADR-RES ovarian; T-47D breast; BT-549 breast; MDA-MB-435 melanoma; SW-620 colon; MCF7 breast; HCT-116 colon; HCC-2998 colon; KM12 colon.
Assay in all cases: NCI-60 one-dose screen, 48 h (100 = growth as untreated, 0 = no growth, -100 = all killed)
Holding throughout (details): 10 µM unless noted

The structures appear in SMILES notation. This is part of a sample that, as a whole, favours compounds with a hit. Of some 83,000 tested, about 20% had one in any assay.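 The endpoint reported here, percent growth, reads 100 for growth as untreated, 0 for no net growth and -100 for all cells dead.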 Values without a mark were called inactive. Activity calls are given as the source filed them. Rule for the calls: active = growth percent below 10; inactive = the rest.

As for `N#CCc1ncc(-c2ccc(C(F)(F)F)cc2)c(NC2CCCCCC2)n1`, the growth in the experiment with SR leukemia was -23.8% [100 µM] (active); with RPMI-8226 leukemia it was -32% [100 µM] (active); with OVCAR-8 ovarian, 26% [100 µM]; in the experiment on OVCAR-5 ovarian, 50.2% [100 µM]; in the experiment with OVCAR-4 ovarian, 42.5% [100 µM]; with SK-OV-3 ovarian, 74.9% [100 µM]. Besides, the growth is 44.9% [100 µM] in the experiment with IGROV1 ovarian; -19% [100 µM] (active) in the experiment on OVCAR-3 ovarian; 52.7% [100 µM] in the experiment on HS 578T breast; 28.3% [100 µM] in the experiment on NCI/ADR-RES ovarian; 20.7% [100 µM] in the experiment on T-47D breast; 9.45% [100 µM] (active) in the experiment with BT-549 breast. Further, the growth was 0.369% [100 µM] (active) in the experiment with MDA-MB-435 melanoma; 19% [100 µM] in the experiment on SW-620 colon; 18.4% [100 µM] with MCF7 breast; 8.09% [100 µM] (active) in the experiment with HCT-116 colon; 38.1% [100 µM] with HCC-2998 colon; 8.14% [100 µM] (active) in the experiment on KM12 colon.
Take `CC1(C)CC(=O)C2=C(C1)Oc1nc(N)c(C#N)c(N)c1C2c1ccc(F)cc1` (centres undefined): the growth in the experiment on SR leukemia was 55.3%; in the experiment with RPMI-8226 leukemia it was 163%; in the experiment on OVCAR-8 ovarian, 106%; with OVCAR-5 ovarian, 105%; with OVCAR-4 ovarian, 102%; with SK-OV-3 ovarian, 115%. The growth with IGROV1 ovarian is 500%; in the experiment on OVCAR-3 ovarian it was 121%; in the experiment on HS 578T breast, 103%; with NCI/ADR-RES ovarian, 122%; in the experiment on T-47D breast it was 116%; in the experiment on BT-549 breast it was 100%. The growth with MDA-MB-435 melanoma was 112%; in the experiment on SW-620 colon it was 101%; in the experiment with MCF7 breast, 109%; with HCT-116 colon, 109%; in the experiment on HCC-2998 colon, 132%; with KM12 colon, 109%.
On to `COc1ccc(/C=C/C(=O)/C=C/c2cc3ccccc3[nH]c2=O)cc1`, for which the growth with SR leukemia is -2.08% (active); with RPMI-8226 leukemia it was -22% (active); with OVCAR-8 ovarian, -11.8% (active); with OVCAR-5 ovarian it was 125%; in the experiment with OVCAR-4 ovarian, 74.5%; in the experiment on SK-OV-3 ovarian it was 88.8%. In addition, the growth in the experiment with IGROV1 ovarian was 130%; with OVCAR-3 ovarian, 32%; in the experiment with HS 578T breast, 102%; in the experiment with NCI/ADR-RES ovarian it was 92.5%; in the experiment with T-47D breast, 57.1%; in the experiment with BT-549 breast it was 64.9%. Besides, the growth in the experiment on MDA-MB-435 melanoma is 13.6%; with SW-620 colon, 36.4%; with MCF7 breast, 14.5%; with HCT-116 colon it was -30.8% (active); with HCC-2998 colon, 96.7%; with KM12 colon it was 27.6%.
For the molecule `CCOc1ccc2nc3ccc(Cl)cc3nc2c1`, the growth is -19.9% (active) in the experiment with SR leukemia; 71.5% with RPMI-8226 leukemia; 103% with OVCAR-8 ovarian; 216% in the experiment with OVCAR-5 ovarian; 82.1% with OVCAR-4 ovarian; 104% with SK-OV-3 ovarian. In addition, the growth in the experiment with IGROV1 ovarian is -8.97% (active); in the experiment on OVCAR-3 ovarian, 110%; with HS 578T breast it was 106%; in the experiment on NCI/ADR-RES ovarian, 96.4%; with T-47D breast, 80.6%; with BT-549 breast it was 90.7%. Also, the growth in the experiment with MDA-MB-435 melanoma is 107%; with SW-620 colon it was 91%; in the experiment with MCF7 breast, 92.3%; in the experiment on HCT-116 colon it was 88.1%; in the experiment on HCC-2998 colon it was 70.5%; in the experiment on KM12 colon it was 94.5%.
For `CCOc1ccc(N(C)c2ccc(/C=C/C3=[N+](C)c4ccccc4C3(C)C)cc2)cc1`, the growth in the experiment with SR leukemia is -26.7% (active); in the experiment with RPMI-8226 leukemia, -20.3% (active); with OVCAR-8 ovarian, -15.8% (active); with OVCAR-5 ovarian it was 40.1%; in the experiment with OVCAR-4 ovarian, 37.1%; with SK-OV-3 ovarian it was 16.9%. In addition, the growth was 1.79% (active) in the experiment on IGROV1 ovarian; -72.9% (active) in the experiment with OVCAR-3 ovarian; 41.7% with HS 578T breast; 72.9% with NCI/ADR-RES ovarian; 23.2% in the experiment with T-47D breast; 3.12% (active) with BT-549 breast. For the same molecule, the growth in the experiment with MDA-MB-435 melanoma is -51% (active); in the experiment on SW-620 colon, -40.4% (active); in the experiment with MCF7 breast it was 10.1%; in the experiment on HCT-116 colon, -45.6% (active); with HCC-2998 colon, 11.4%; in the experiment with KM12 colon it was -93% (active).
With `CCCCN(CCCC)CCCNc1c2c(nc3ccc(Cl)cc13)CCCC2`, the growth in the experiment with SR leukemia was 75.8%; in the experiment with RPMI-8226 leukemia it was 102%; in the experiment with OVCAR-8 ovarian, 102%; in the experiment with OVCAR-5 ovarian it was 84%; in the experiment with OVCAR-4 ovarian it was 84.7%; in the experiment with SK-OV-3 ovarian it was 105%. Further, the growth was 79.5% in the experiment with IGROV1 ovarian; 88.9% with OVCAR-3 ovarian; 104% in the experiment with HS 578T breast; 94.4% in the experiment with NCI/ADR-RES ovarian; 95.7% in the experiment on T-47D breast; 108% with BT-549 breast. The growth in the experiment on MDA-MB-435 melanoma was 103%; in the experiment on SW-620 colon, 82.3%; in the experiment on MCF7 breast, 89.6%; in the experiment with HCT-116 colon, 57.6%; with HCC-2998 colon, 82.8%; with KM12 colon it was 99.7%.
As to `CCCCCCNC(=O)Oc1ccc(/C(=C(/C)Cc2ccc(OC)cc2)c2ccc(OCCN3CCCCC3)cc2)cc1`, the growth is -0.659% (active) in the experiment on SR leukemia; 76.5% in the experiment on RPMI-8226 leukemia; 81.2% in the experiment with OVCAR-8 ovarian; 90.5% in the experiment on OVCAR-5 ovarian; 81% in the experiment on OVCAR-4 ovarian; 88.8% with SK-OV-3 ovarian. Also, the growth was 95.1% with IGROV1 ovarian; 93.9% in the experiment on OVCAR-3 ovarian; 80% with HS 578T breast; 86.3% with NCI/ADR-RES ovarian; 42% in the experiment with T-47D breast; 92.5% in the experiment on BT-549 breast. Also, the growth with MDA-MB-435 melanoma was 91.5%; in the experiment with SW-620 colon, 84.6%; in the experiment on MCF7 breast, 30.6%; in the experiment with HCT-116 colon it was 63.7%; in the experiment on HCC-2998 colon it was 94.9%; in the experiment with KM12 colon it was 85.6%.
Turning to `Ic1ccc(SSc2ccc(I)cc2)cc1`, the growth with SR leukemia is 60.6%; with RPMI-8226 leukemia, 95.6%; with OVCAR-8 ovarian it was 92.6%; in the experiment with OVCAR-5 ovarian, 114%; in the experiment on OVCAR-4 ovarian, 99.7%; with SK-OV-3 ovarian, 113%. For the same molecule, the growth with IGROV1 ovarian was 82.4%; in the experiment on OVCAR-3 ovarian, 102%; in the experiment with HS 578T breast, 96.9%; in the experiment on NCI/ADR-RES ovarian it was 101%; with T-47D breast it was 79.7%; in the experiment on BT-549 breast, 41.5%. Further, the growth with MDA-MB-435 melanoma is 100%; with SW-620 colon it was 106%; in the experiment with MCF7 breast, 92.4%; in the experiment on HCT-116 colon it was 83.7%; in the experiment with HCC-2998 colon, 104%; in the experiment on KM12 colon it was 82.2%.
